Compounds without any hit were thinned out: in the full panel of roughly 83,000, 20% have a hit.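 Cells were grown in 96-well plates and exposed to the test compound at a single concentration for 48 hours; results are reported as percent growth, with values below 10 considered active.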 Values without a mark were called inactive. Calls of active or inactive are those of the source.

The experiment deals with NCI-H522 lung. Put plainly: NCI-60 one-dose screen, 48 h (100 = growth as untreated, 0 = no growth, -100 = all killed). Particulars: 10 µM.
As for `CCN1CCN(CCC(=O)Nc2cccc(-n3cc(-c4ccncc4)c(-c4ccc(Cl)c(OC)c4)n3)c2)CC1`, the growth is -23.2% (active).

Take `O=C1/C=C/[C@@H](O)[C@@H]2C[C@@H](O)C[C@H]2/C=C/CCC[C@H](C(F)(F)F)O1`: the growth was -27.6% (active).

For the molecule `CC[C@@H](C(=O)[C@@H](C)[C@@H](O)[C@H](C)[C@@H]1O[C@@H]([C@@H](CC)C(=O)N(CC)CC)CC[C@@H]1C)C1O[C@]2(C=CC(=O)[C@]3(CC[C@@](C)([C@H]4CC[C@](O)(CC)[C@H](C)O4)O3)O2)[C@H](C)C[C@@H]1C` (stereo not given in full), the growth is 8.58% (active).

In the case of `COc1ccc(-c2cc(-c3ccc(Cl)cc3)nc(SCCCCCCC(=O)NO)n2)cc1OC`, the growth is 45.4%.

Regarding `N#CCc1csc(Cc2ccccc2)n1`, the growth was 88.9%.

Regarding `CC(C)(C)OC(=O)CN1CCc2c(sc3ncnc(N/N=C/c4ccccc4Br)c23)C1`, the growth is 53.4%.

Take `CC(CN(C)C)Oc1ccccc1NC1=C(Cl)C(=O)C(Nc2ccccc2OC(C)CN(C)C)=C(Cl)C1=O` (stereo not given): the growth is -73.4% (active).

For the molecule `Nc1ccn(Cc2nnc(CCC(=O)c3nc4ccccc4[nH]3)o2)c(=O)n1`, the growth is 84.2%.

With `CC(C)(C)OC(=O)CN1CCc2c(sc3ncnc(N/N=C/c4cccc5ccccc45)c23)C1`, the growth is 32.8%.

As to `CCOC(=O)c1cc(C(=O)c2ccc(Cl)cc2)n2ccc(-c3cc[n+](CC(=O)c4ccc(OC)cc4)cc3)cc12`, the growth is 70.8%.

With `NS(=O)(=O)Oc1ccc(NC(=O)C2CCCCCC2)cc1`, the growth was 95.6%.

As for `NNC(=O)Oc1c(Cl)cc(Cl)cc1[N+](=O)[O-]`, the growth was 96.9%.

In the case of `O=C1c2ccccc2C(=O)c2c1ccc(C(Br)Br)c2[N+](=O)[O-]`, the growth was 64.1%.

As to `COc1ccc(NC(=O)C2CC3C=CC2C3)c([N+](=O)[O-])c1` (stereo not given), the growth was 94.9%.

As to `CC[C@@H](C(=O)[C@H](C)[C@H](O)[C@@H](C)[C@H]1O[C@H]([C@@H](CC)C(=O)N(CC)CC)CC[C@H]1C)C1O[C@]2(C=C[C@@H](O)[C@]3(CC[C@@](C)([C@H]4CC[C@](O)(CC)[C@H](C)O4)O3)O2)[C@H](C)C[C@@H]1C` (stereo not given in full), the growth was 5.16% (active).

Regarding `COc1cc(-c2nn(-c3cccc(NC(=O)NCCNC(=O)c4cccc(C(F)(F)F)c4)c3)cc2-c2ccncc2)ccc1Cl`, the growth is 24.4%.

As to `O=C(O)c1cc([N+](=O)[O-])ccc1Oc1ccccc1`, the growth was 97.1%.

Regarding `CCOC(=O)c1cc(C(=O)c2cc(OC)c(OC)c(OC)c2)n2nc(C)ccc12`, the growth is 3.82% (active).

For `CC[C@@H](C(=O)[C@@H](C)[C@@H](O)[C@H](C)[C@@H]1O[C@@H]([C@@H](CC)C(=O)O)CC[C@@H]1C)C1O[C@]2(C=CC(=O)[C@]3(CC[C@@](C)([C@H]4CC[C@](O)(CC)[C@H](C)O4)O3)O2)[C@H](C)C[C@@H]1C` (stereo not given in full), the growth is 24.6%.

For the molecule `Cc1ccc(S(=O)(=O)N(C)CCCCCC(=O)O)cc1`, the growth was 90%.

Take `COc1ccc(C2=Cn3c(CCC(=O)c4nc5ccccc5[nH]4)nnc3SC2)cc1`: the growth is 98.6%.

Take `CCCN(CCC)C(=O)[C@H](CC)[C@@H]1CC[C@@H](C)[C@@H]([C@H](C)[C@@H](O)[C@@H](C)C(=O)[C@H](CC)C2O[C@]3(C=C[C@@H](O)[C@]4(CC[C@@](C)([C@H]5CC[C@](O)(CC)[C@H](C)O5)O4)O3)[C@H](C)C[C@@H]2C)O1` (stereo not given in full): the growth was -11.1% (active).

With `OCC1OC(n2cnc3c(NCc4ccco4)ncnc32)C(O)C1O` (stereo not given), the growth was 23.8%.

In the case of `CC[C@@H](C(=O)[C@H](C)[C@H](O)[C@@H](C)[C@H]1O[C@H]([C@@H](CC)C(=O)O)CC[C@H]1C)C1O[C@]2(C=C[C@@H](O)[C@]3(CC[C@@](C)([C@H]4CC[C@](O)(CC)[C@H](C)O4)O3)O2)[C@H](C)C[C@@H]1C` (stereo not given in full), the growth was -4.35% (active).

Consider `O=C(/C=C/c1cccc(B(O)O)c1)c1cccc(B(O)O)c1`, for which the growth is -9.1% (active).

For `Cc1ccc(Cl)cc1NC(=O)CCl`, the growth is 55.6%.

For the molecule `COc1cc(/C=C/c2cc(/C=C/c3ccc(O)c(OC)c3)nc(N)n2)ccc1O`, the growth was -41.3% (active).

Consider `C/C(=N\O)c1ccc(NC(=O)CSc2nnc(-c3ccccc3)n2-c2ccccc2)cc1`, for which the growth was -34.7% (active).

`O=C(NCCCNS(=O)(=O)c1ccc(Cl)cc1)Nc1ccc(-n2cc(-c3ccncc3)c(-c3ccc(Cl)c(O)c3)n2)cc1`: the growth is 40.6%.

`CS(=O)(=O)c1nccc(-c2c(-c3cccc(OCCN4CCOCC4)c3)nc3sccn23)n1`: the growth was -63.3% (active).

In the case of `C=CCSC(CC)(CC)C(=O)NC`, the growth is 86.5%.

As for `CCn1c(SC/C(=N/O)c2ccccc2)nnc1-c1ccccc1`, the growth is 112%.

Take `CCN(CC)CCOc1ccc2c(c1O)C(=O)c1ccccc1C2=O`: the growth is 82.6%.

With `CS(=O)(=O)c1nccc(-c2c(-c3cccc(O)c3)nc3sccn23)n1`, the growth was -2.17% (active).

In the case of `CC(=O)[C@H]1CC[C@]2(C)[C@@H]1CC[C@@H]1[C@@]3(C)CC(CCC#N)(CCC#N)C(=O)C(C)(C)[C@@H]3CC[C@]12C`, the growth is 94.1%.

On to `COc1cc(-c2nn(-c3cccc(NC(=O)CN4CCOCC4)c3)cc2-c2cccnc2)ccc1Cl`, for which the growth is 49.1%.

Consider `CNS(=O)(=O)Oc1ccc(-c2sc3cc(OS(=O)(=O)NC)ccc3c2C(=O)c2ccc(OCCN3CCCCC3)cc2)cc1`, for which the growth is 78.7%.

Consider `Clc1ccc(/C=C2\CCCC3C2=Nc2ccccc2NC3c2ccc(Cl)cc2)cc1` (stereo not given), for which the growth is 20%.

Regarding `CCOS(=O)(=O)c1c(C(C)C)cc(C(C)C)cc1C(C)C`, the growth was 100%.

For the molecule `COc1cc(/C=C/c2cc(/C=C/c3ccc(O)c(OC)c3)n(C(=O)Nc3ccccc3Cl)n2)ccc1O`, the growth was -18.7% (active).

(Values after PubChem BioAssay (NCI).)
